Pol eta inh: blocks human DNA polymerase eta activity. recombinant Pol eta, fluorescent DNA replication assay. Q9Y253. hit rate 1.2% among 390,000. Potency, µM (doses to about 114 µM), without a hit: at the top dose activity change, negative = inhibition, actives largely listed as inhibitors. AID 588591; further: on the % scale 0 is the no-effect control and ±100 the full control effect
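Pol eta at 10 nM preincubated with compounds 15 min at room temperature; reaction started with fluorescent substrate (50 nM final) and read kinetically at 0 and 10 min.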
Pol iota inh: blocks human DNA polymerase iota activity; Q9UNA4; Pol iota fluorescent replication assay, 10 min; Potency, µM (series often up to 115 µM), for inactives: at the highest dose activity, negative = inhibition, most hits filed as inhibitors; hit rate 1% among 390,000; AID 588590
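Fluorescent replication assay read twice, at 0 min and 10 min after adding 50 nM (final) substrate. Enzyme (10 nM) and compounds were first incubated 15 min at room temperature; enzyme-free buffer wells were negative controls.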
FEN1 inhibitor: inhibitors of human flap endonuclease 1; Recombinant FEN1 flap cleavage, fluorescence, 15 min; Potency, µM (titrated, usually from 114 µM), without a hit: at the highest dose activity change, negative = inhibition, hits mostly inhibitors; hit rate 0.35% among 390,000; further: on the % scale 0 is the no-effect control and ±100 the full control effect; nearly all actives have a fitted effect of over 65% in size
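With each library titrated from low to high concentration, compounds met 10 nM FEN1 for 15 min at room temperature before 50 nM substrate was added; readings at 0 and 15 min fed four-parameter Hill curve fits.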
POLB inh: blocks human DNA polymerase beta activity; AID 485314; hit rate 1.3% among 340,000; Pol beta primer extension/strand displacement, fluorescence kinetic; Potency, µM (doses to about 114 µM), inactives show at the top dose activity change, negative = inhibition, usual class: inhibitors; further: on the % scale 0 is the no-effect control and ±100 the full control effect
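Kinetic readout of DNA synthesis with strand displacement by Pol beta. Compound and 10 nM enzyme sit 15 min at room temperature; 50 nM substrate starts the reaction, read immediately and at 10 min.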
Pol kappa inh: DNA polymerase kappa (human) inhibition; Q9UBT6; purified Pol kappa, fluorescent DNA synthesis assay, 10 min; Potency, µM (highest dose often 107 µM), for inactives: top-dose activity, negative = inhibition, hits mostly inhibitors; hit rate 0.53% among 400,000; AID 588579; further: on the % scale 0 is the no-effect control and ±100 the full control effect
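Pol kappa 10 nM + cpd, 15 min RT; start w/ substrate 50 nM final; fluorescence kinetic read, 0 and 10 min. Neg ctrl: buffer, no enzyme.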
WRN inhibitor: inhibitors of human WRN helicase. Q14191. WRN helicase unwinding, fluorescent forked duplex, kinetic. Potency, µM (top dose mostly 114 µM), for the others: at the highest dose activity change, negative = inhibition, usual class: inhibitors. hit rate 0.46% among 360,000. AID 651768; further: on the % scale 0 is the no-effect control and ±100 the full control effect; nearly all actives have a fitted effect of over 55% in size
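Enzyme (20 nM final) and test compound sit together 15 min at room temperature before substrate addition. Substrate is a single-forked duplex oligonucleotide (100 nM) labelled with fluorophore and quencher, with 2 mM ATP; helicase unwinding raises red fluorescence, read kinetically.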
Active calls of the source: *; ? = inconclusive; nt = not tested or not shown; [ ] = remark or other dose. The list is not random: actives were taken first. Their share in the collection is about 2.4%. The call rests on the fitted dose curve; in most records, active means well fitted curve in the direction sought with a large enough effect; inconclusive means small, poorly fitted or top-dose-only effect, or another doubt; inactive means no such curve, though single readings can be large; an effect the other way counts as inactive or inconclusive. Potency means the concentration at half of the fitted maximal effect.

SMILES	Pol eta inh	Pol iota inh	FEN1 inhibitor	POLB inh	Pol kappa inh	WRN inhibitor
COc1ccc2c(c1)c(=O)oc1cc(OCC(=O)N3CCCC(C)C3)ccc12 (configuration not stated)	?	?	2%	4µM*	-22%	-21%
Cc1nnc(N/N=C/c2ccc(-c3ccccc3F)o2)n1N	8%	3.5µM*	-8%	?	-20%	-9%[11.6 µM]
O=c1cc(-c2ccc(Cl)cc2)[nH][nH]1	-4%	1.6µM*	0%	-15%	-3%	-2%
Cc1ccnc(NC(=O)Nc2ccc3c(c2)N(C)C(=O)CS3)c1	4%	-4%	1%	-1%	-16%	-31%[57.1 µM]
CCOC(=O)C1=C(c2ccccc2)N=c2s/c(=C\c3ccc(O)cc3)c(=O)n2C1c1cccs1 (configuration not stated)	-12%	45µM*	?	?	-29%	?
CC1CCN2c3cc(Cl)ccc3CC3(C(=O)OC(C)(C)OC3=O)C2C1 (configuration not stated)	nt	?	-6%	nt	-12%	nt
O=C(O)c1ccc(S(=O)(=O)c2ccccc2C(=O)O)c([N+](=O)[O-])c1	8%	-15%	12%	?	-2%	2%
Cc1ccc(C(=O)Nc2ccc(S(=O)(=O)NC3=NCCCCC3)cc2)c(C)c1	-18%	58%	-13%	nt	2%	-19%
CC(C)c1onc(-c2c(Cl)cccc2Cl)c1COc1ccc(/C=C/c2cccc(C(=O)O)c2)c(Cl)c1	nt	nt	nt	nt	30µM*	nt
COc1ccccc1-n1c(=O)c(C#N)c(-c2ccc([N+](=O)[O-])cc2)c2cc(C(=O)c3cc(F)ccc3O)cnc21	5%	-18%	-18%	-1%	0%	9%
O=C(O)CCc1ccc(-c2cccs2)o1	45µM*	40µM*	-16%	-21%	?	?
C=C1NN(Cc2ccccc2)C(=O)N1c1ccc(OC)cc1	nt	20%	-13%	nt	-4%	nt
COc1ccc(NC(=O)CSc2nc(-c3ccccc3)nc3cc(=O)[nH]n23)cc1	-15%	?	-3%	25µM*	?	nt
COc1ccc2[nH]cc(CCNc3nc(-c4ccc(N(C)C)cc4)nc4ccccc34)c2c1	nt	nt	nt	nt	-2%[60.1 µM]	nt
COc1ccccc1NC(=O)CCc1nc2sc3c(c2c(=O)[nH]1)CCCC3	50µM*	25µM*	2%	nt	?	-32%
COc1cc(OC)c(/C=C2\SC(=O)N(CC(=O)Nc3ccccc3F)C2=O)c(OC)c1	-7%	8%	-1%	29%	-6%	2%
O=C(CSc1nc2ccccc2n1CCc1ccccc1)N1CCOCC1	-20%	0%	-6%	1%[57.1 µM]	-14%	-8%
CC1=C(C(=O)OC(C)C)C(c2ccco2)NC(=O)N1 (configuration not stated)	?	?	-5%	50µM*	-13%	-24%
Oc1cccc2c(CC(O)c3c[nH]c4ccccc34)ccnc12 (configuration not stated)	nt	25%	-8%	nt	-21%	nt
O=c1oc2cc(O)ccc2c2ccccc12	?	6%	-23%	0%	-21%	-4%
Nc1nc(=S)[nH]c(N)c1N	nt	14%	-7%	nt	-1%	nt
Cc1ccc2cccc(OCC(=O)c3cc(C)n(Cc4ccco4)c3C)c2n1	nt	nt	nt	11µM*	nt	nt
COc1cc(C=C2C(=O)c3ccccc3C2=O)ccc1O	-4%	?	-5%	-3%	-19%	-7%

Screening data from PubChem.
